# NTMT1 inhibitor: NTMT1 methyltransferase inhibition | Q9BV86 | NTMT1 MTase-Glo SAH luminescence, purified enzyme | Potency, µM (top dose mostly 114 µM), actives largely listed as inhibitors | hit rate 2.5% among 59,000 | AID 1645870; also: nearly all actives have a fitted effect of over 65% in size
# Target sequence (Q9BV86 whole entry, looked up): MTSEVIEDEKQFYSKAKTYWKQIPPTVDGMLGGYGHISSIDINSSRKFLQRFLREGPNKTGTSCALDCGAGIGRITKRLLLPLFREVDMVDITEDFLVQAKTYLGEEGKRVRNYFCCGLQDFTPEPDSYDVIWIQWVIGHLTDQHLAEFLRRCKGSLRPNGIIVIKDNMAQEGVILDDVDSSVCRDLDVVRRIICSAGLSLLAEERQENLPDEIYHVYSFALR
# FH mod: Identification of activators of human fumarate hydratase by quantitative high-throughput screening; Fumarate hydratase, mitochondrial (Homo sapiens), P07954; FH coupled MDH/diaphorase resazurin fluorescence, 15 min; Potency, µM (doses to about 79.9 µM), most hits filed as inhibitors; hit rate 0.22% among 54,000; AID 1347055, 2019; also: the screen sought activators but most active calls are inhibition curves; nearly all actives have a fitted effect of over 45% in size
# Target sequence (P07954 whole entry, looked up): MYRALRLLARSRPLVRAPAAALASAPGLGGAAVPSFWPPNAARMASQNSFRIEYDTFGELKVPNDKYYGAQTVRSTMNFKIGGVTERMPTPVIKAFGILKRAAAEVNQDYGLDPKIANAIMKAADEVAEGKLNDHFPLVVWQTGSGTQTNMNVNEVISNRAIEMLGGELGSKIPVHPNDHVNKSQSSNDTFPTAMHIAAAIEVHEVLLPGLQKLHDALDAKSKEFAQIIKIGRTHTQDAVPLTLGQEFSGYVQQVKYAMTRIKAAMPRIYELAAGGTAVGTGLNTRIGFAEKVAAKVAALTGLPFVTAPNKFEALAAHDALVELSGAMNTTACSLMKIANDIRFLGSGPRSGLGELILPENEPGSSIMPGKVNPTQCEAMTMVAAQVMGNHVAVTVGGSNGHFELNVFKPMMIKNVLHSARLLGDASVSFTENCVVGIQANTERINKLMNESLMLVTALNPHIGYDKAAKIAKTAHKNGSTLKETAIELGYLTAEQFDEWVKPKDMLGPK
# GALK inh: GALK (human) enzyme inhibition; P51570; recombinant GALK, Kinase-Glo ATP luminescence, 1 h; Potency, µM (doses to about 57.5 µM), hits mostly inhibitors; 44,000 tested, under 10 active; AID 1347072
#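 Luminescent ATP-depletion readout (Kinase-Glo Plus) after 1 h room-temperature incubation of human GALK (5 nM) with galactose 100 µM and ATP 35 µM, pH 8.0 HEPES/Mg2+ buffer; compounds tested in qHTS format.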
# B2AR arrestin ag: ADRB2 beta-arrestin recruitment; 44,000 tested, under 10 active; P07550; HTLA Tango cells, beta-arrestin recruitment, luciferase luminescence, 18 h; Potency, µM (highest dose often 46.1 µM), most hits filed as activators
#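 Tango cells expressing recombinant beta2-AR and beta-arrestin were treated with compounds (up to 46 microM titration) in DMEM with 1% FBS for 18 hr at 37 degrees C. Beta-arrestin recruitment drove tTA-dependent luciferase, read by luminescence; curves were fitted and classed.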
# TSG101-PTAP inh: TSG101-PTAP interaction inhibition, HIV-1 budding; Q99816; Fluorescence polarization, FITC-PTAP peptide/Tsg101, 20 min; Potency, µM (titrated, usually from 115 µM), most hits filed as inhibitors; 44,000 tested, under 10 active; AID 1347069
#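 Fluorescence polarization: Tsg101 binding domain (10 uM final) in 10 mM HEPES pH 7.5, 0.15 M NaCl, 0.01% Tween 20, 3 mM EDTA, 0.1 mM TCEP; compounds pinned; FITC-PTAP peptide 50 nM final; 20 min, r.t.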
# GPR32 ag: agonists of human resolvin D1 receptor DRV1 (GPR32) | hit rate 2.5% among 48,000 | CHO-K1 GPR32 beta-arrestin PathHunter luminescence, 90 min; zero percent set by DMSO-only wells | O75388 | activation, % at 76.9 µM;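 active = activation of at least 60% and not above a set upper limit, about 1 call in 100 departs from these limits; inconclusive = activation of 40% to 60%, or above that upper limit; inactive = activation under 40%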
#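 Cells are plated overnight, treated with compounds in DMSO for 90 minutes at 37 °C, and developed with PathHunter detection reagent for 1 hour before luminescence is read; signal reflects beta-arrestin binding to GPR32 in engineered CHO-K1 cells.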
# DYRK1A inh: blocks recombinant human DYRK1A kinase activity; recombinant DYRK1A, Kinase-Glo ATP depletion luminescence; Potency, µM (highest dose often 76.9 µM), most hits filed as inhibitors; hit rate 80% among 100; shares compounds with NTMT1 inhibitor
# CLK4 KinaseGlo: confirmation of human CLK4 kinase inhibitors, SAR round 2; hit rate 90% among 90; shares compounds with NTMT1 inhibitor; AID 493204; Potency, µM (series often up to 76.9 µM), most hits filed as inhibitors; recombinant Clk4, Kinase-Glo ATP luminescence, 4.5 h
# Sfp PPTase inh: Sfp PPTase inhibition, chemistry optimization; shares compounds with NTMT1 inhibitor; hit rate 78% among 230; AID 540350; Potency, µM (top dose mostly 114 µM), actives largely listed as inhibitors; purified Sfp PPTase enzyme activity, qHTS
# HM489 growth: B. subtilis HM489 growth inhibition; shares compounds with NTMT1 inhibitor; B. subtilis HM489 (acpS-) growth, BacTiter-Glo, 5 h; AID 540353; hit rate 50% among 220; Potency, µM (top dose mostly 114 µM), hits mostly inhibitors
# Sfp PPTase gel: inhibits B. subtilis Sfp PPTase in gel assay; shares compounds with NTMT1 inhibitor; hit rate 54% among 220; Potency, µM (series often up to 250 µM), actives largely listed as inhibitors; AID 540355; purified Sfp PPTase, gel-based product detection
# Sfp SAR2: inhibits B. subtilis Sfp PPTase in second SAR round. shares compounds with NTMT1 inhibitor. hit rate 87% among 230. Potency, µM (doses to about 57.1 µM), actives largely listed as inhibitors. purified Sfp enzyme, PPTase activity, qHTS
# HSD17B4 counter: HSD17B4 (human) inhibition, HPGD counter-screen. Potency, µM (top dose mostly 57.1 µM), hits mostly inhibitors. purified HSD17B4, estradiol/NAD+, NADH fluorescence. shares compounds with NTMT1 inhibitor. hit rate 10% among 230
# ALDH1A1 inh: ALDH1A1 (human) inhibition, HPGD counter-screen | shares compounds with NTMT1 inhibitor | recombinant ALDH1A1, NADH fluorescence, propionaldehyde/NAD+ | Potency, µM (series often up to 57.1 µM), hits mostly inhibitors | hit rate 93% among 230 | AID 743195
# NNMT counter: blocks human NNMT methyltransferase | shares compounds with NTMT1 inhibitor | NNMT MTase-Glo luminescence, SAH detection | Potency, µM (titrated, usually from 57.1 µM), usual class: inhibitors | hit rate 10% among 120 | AID 1645878
# Hits are given with their value; n = inactive; u = inconclusive; x = not tested or not shown. The list is not random: actives were taken first. Their share in the collection is about 3.7%. Unless noted, calls follow the shape of the dose curve; as a rule, active = well fitted curve in the direction sought with a large enough effect; inconclusive = small, poorly fitted or top-dose-only effect, or another doubt; inactive = no such curve, though single readings can be large; an effect the other way counts as inactive or inconclusive.
SMILES,NTMT1 inhibitor,FH mod,GALK inh,B2AR arrestin ag,TSG101-PTAP inh,GPR32 ag,others
Cn1cnc(CCNc2ncnc3ccc(-c4ccc5c(c4)OCO5)cc23)c1,n,x,x,x,x,x,DYRK1A inh=1.5µM
CC(C)(C)CNc1ncnc2ccc(-c3ccc4c(c3)OCO4)cc12,x,x,x,x,x,x,DYRK1A inh=0.0091µM
CCCCCOc1ccc(-c2ccc(-c3ccc(C(=O)N[C@H]4C[C@@H](O)[C@@H](O)NC(=O)[C@@H]5[C@@H](O)[C@@H](C)CN5C(=O)[C@H]([C@@H](C)O)NC(=O)[C@H]([C@H](O)[C@@H](O)c5ccc(O)cc5)NC(=O)[C@@H]5C[C@@H](O)CN5C(=O)[C@H]([C@@H](C)O)NC4=O)cc3)cc2)cc1,n,n,x,x,x,x,NNMT counter=n
Cc1cc(C)nc(NC(=S)N2CCN(c3nccc4ccccc34)CC2)c1,u,x,x,x,x,x,Sfp PPTase inh=2.6µM;HM489 growth=u;Sfp PPTase gel=n;Sfp SAR2=9.1µM;HSD17B4 counter=n;ALDH1A1 inh=9.6µM
CC(=O)Nc1ccc(NC(=O)C(NS(=O)(=O)c2ccc(Br)s2)c2ccccc2)cc1 (centres undefined),n,n,n,n,n,n,
Oc1c(I)cc(I)c2cccnc12,n,n,x,x,x,n,
O=C(Nc1ncc(Cc2ccc(C(F)(F)F)cc2)s1)c1ncc(-c2ccccc2)[nH]1,n,x,x,x,x,x,
Cc1ccc(C(=O)[C@H]2CC[C@@H](C(=O)Nc3ccc(S(=O)(=O)Nc4nccs4)cc3)C2)cc1C,n,x,x,x,x,x,
Cn1cc(-c2nc3cnc(N4CCNCC4)nc3n(Cc3ccc(F)cc3)c2=O)c2ccccc21,x,x,x,x,x,x,CLK4 KinaseGlo=u
CCCCCCCCCCCCCCCCCCN(CCCCCCCCCCCCCCCCCC)CCCN(CCO)CCO,x,n,x,x,x,x,
O=C([C@@H]1CCCN(c2ccc3[nH]c(C4(n5cc(Cl)cn5)CC4)nc3n2)C1)N1CCCC1,u,n,x,x,x,x,NNMT counter=n
Cc1ccc(Nc2cc(N[C@@H]3CCCC[C@@H]3N)nnc2C(N)=O)nc1C,n,x,x,x,x,x,
O=C1c2ccccc2C(=O)N1c1cccc(Cl)c1,n,x,x,x,x,x,
N[C@@H](Cc1ccc(O[S+](=O)([O-])c2cccc3cccnc23)cc1)C(=O)N1CCN(c2ccccc2)CC1,n,x,x,x,x,x,
COc1cccc(NC(=S)N2CCN(c3cccc(Cl)c3Cl)CC2)n1,u,x,x,x,x,x,Sfp PPTase inh=u;HM489 growth=u;Sfp PPTase gel=u;Sfp SAR2=5.76µM;HSD17B4 counter=n;ALDH1A1 inh=1.21µM
CC(C)CC(=O)c1c(O)cc2c(c1O)C(CC(C)C)C1=C(O2)C(C)(C)C(=O)C(C)(C)C1=O (centres undefined),n,u,x,x,x,x,
CCOc1ccc(Cc2nc(-c3c(C)nc4ccccn34)cs2)cc1,u,n,x,x,x,x,NNMT counter=u
O=S(=O)(NCc1ccccc1)c1ccc2[nH]c3c(c2c1)CCCCC3,n,u,n,n,n,n,
COc1ccc(C(=O)Nc2cc3cc(Cl)ccc3oc2=O)cc1OC,n,n,n,n,n,n,
CCN(CCc1cn(C)cn1)c1ncnc2ccc(-c3ccc4c(c3)OCO4)cc12,u,x,x,x,x,x,DYRK1A inh=2.3µM
OC[C@H]1O[C@@H](Oc2ccc(O)c3cccc(O)c23)[C@H](O)[C@@H](O)[C@@H]1O,u,n,x,x,x,x,
COc1cccc(NC(=S)N2CCN(c3ccc4ccccc4n3)CC2)n1,n,x,x,x,x,x,Sfp PPTase inh=46.9µM;HM489 growth=u;Sfp PPTase gel=n;Sfp SAR2=36.3µM;HSD17B4 counter=27.1µM;ALDH1A1 inh=24.1µM
CCOc1ccc(C(=O)Oc2ccc(-c3nc4ccccc4[nH]3)cc2)cc1[N+](=O)[O-],n,x,x,x,x,x,
CCCNc1ncnc2ccc(-c3ccc4c(c3)OCO4)cc12,x,x,x,x,x,x,CLK4 KinaseGlo=0.041µM
Cc1cc(N[S+](=O)([O-])c2ccc(NC(=O)Cc3ccc(F)c(C)c3)cc2)no1,n,x,x,x,x,x,
CCCN(Cc1cccs1)c1ncnc2ccc(-c3ccc4c(c3)OCO4)cc12,u,x,x,x,x,x,DYRK1A inh=0.82µM
